# Read-outs that look alike come from different tables or passages of the source.
# Legend:
# [1] = system: T1, DCAMKL2; details: concentration: 1 μM,replicates: in singlicate; n = 1
# T1 construct: gene DCLK2
# [2] = system: T2, DCAMKL3; details: concentration: 1 μM,replicates: in singlicate; n = 1
# T2 construct: gene DCLK3
# [3] = system: DDR1; details: concentration: 1 μM,replicates: in singlicate; n = 1
# [4] = system: DDR2; details: concentration: 1 μM,replicates: in singlicate; n = 1
# [5] = system: T3, DLK; details: concentration: 1 μM,replicates: in singlicate; n = 1
# T3 construct: gene MAP3K12
# [6] = system: T4, DMPK2; details: concentration: 1 μM,replicates: in singlicate; n = 1
# T4 construct: gene CDC42BPG
# [7] = system: DMPK; details: concentration: 1 μM,replicates: in singlicate; n = 1
# [8] = system: T5, DRAK1; details: concentration: 1 μM,replicates: in singlicate; n = 1
# T5 construct: gene STK17A
# [9] = system: T6, DRAK2; details: n = 1
# T6 construct: gene STK17B
# [10] = system: DYRK1A; details: concentration: 1 μM,replicates: in singlicate; n = 1
# [11] = system: DYRK1B; details: concentration: 1 μM,replicates: in singlicate; n = 1
# [12] = system: DYRK2; details: concentration: 1 μM,replicates: in singlicate; n = 1
# [13] = system: EGFR; details: concentration: 1 μM,replicates: in singlicate; n = 1
# [14] = system: EIF2AK1; details: concentration: 1 μM,replicates: in singlicate; n = 1
# [15] = system: EPHA1; details: concentration: 1 μM,replicates: in singlicate; n = 1
# [16] = system: EPHA2; details: concentration: 1 μM,replicates: in singlicate; n = 1
# [17] = system: EPHA3; details: concentration: 1 μM,replicates: in singlicate; n = 1
# [18] = system: EPHA4; details: concentration: 1 μM,replicates: in singlicate; n = 1
# [19] = system: EPHA5; details: concentration: 1 μM,replicates: in singlicate; n = 1
# [20] = system: EPHA6; details: concentration: 1 μM,replicates: in singlicate; n = 1
# [21] = concentration: 1 μM,replicates: in singlicate
# 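Also: KINOMEscan kinase panel screen.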
structure (smiles),measurement,setting,value
CC(=O)Nc1ccc(-c2cc3ncnc(SCC(=O)O)c3s2)cc1,%Inh,[1],24%
same,%Inh,[2],12%
same,%Inh,[3],0%
same,%Inh,[4],10%
same,%Inh,[5],2%
same,%Inh,[6],0%
same,%Inh,[7],7%
same,%Inh,[8],97.9%
same,%Inh,[9]; 1 µM,100%
same,%Inh,[10],66%
same,%Inh,[11],22%
same,%Inh,[12],39%
same,%Inh,[13],2%
same,%Inh,[14],0%
same,%Inh,[15],28%
same,%Inh,[16],0%
same,%Inh,[17],0%
same,%Inh,[18],19%
same,%Inh,[19],7%
same,%Inh,[20],22%
Cn1ccc2ncnc(Oc3ccc(NC(=O)Nc4ccnc(C(F)(F)F)c4)c(Cl)c3)c21,%Inh,[1],0%
same,%Inh,[2],0%
same,%Inh,[3],100%
same,%Inh,[4],99.6%
same,%Inh,[5],0%
same,%Inh,[6],0%
same,%Inh,[7],0%
same,%Inh,[8],0%
same,%Inh,[9]; [21],3%
same,%Inh,[10],13%
same,%Inh,[11],53%
same,%Inh,[12],0%
same,%Inh,[13],3%
same,%Inh,[14],0%
same,%Inh,[15],0%
same,%Inh,[16],0%
same,%Inh,[17],10%
same,%Inh,[18],29%
same,%Inh,[19],0%
same,%Inh,[20],80%
Cn1ccc2ncnc(Oc3ccc(NC(=O)Nc4cc(C(C)(C)C)on4)c(Cl)c3)c21,%Inh,[1],15%
same,%Inh,[2],0%
same,%Inh,[3],100%
same,%Inh,[4],99.4%
same,%Inh,[5],0%
same,%Inh,[6],6%
same,%Inh,[7],0%
same,%Inh,[8],11%
same,%Inh,[9]; [21],35%
same,%Inh,[10],26%
same,%Inh,[11],39%
same,%Inh,[12],23%
same,%Inh,[13],50%
same,%Inh,[14],3%
same,%Inh,[15],71%
same,%Inh,[16],85%
same,%Inh,[17],93.4%
same,%Inh,[18],68%
same,%Inh,[19],58%
same,%Inh,[20],99.6%
CC(=O)Nc1nc2cnc(Nc3cc(NC(=O)c4cccc(CC(C)(C)C#N)c4)ccc3C)nc2s1,%Inh,[1],5%
same,%Inh,[2],0%
same,%Inh,[3],100%
same,%Inh,[4],97.2%
same,%Inh,[5],26%
same,%Inh,[6],2%
same,%Inh,[7],0%
same,%Inh,[8],0%
same,%Inh,[9]; [21],0%
same,%Inh,[10],0%
same,%Inh,[11],31%
same,%Inh,[12],0%
same,%Inh,[13],0%
same,%Inh,[14],30%
same,%Inh,[15],0%
same,%Inh,[16],84%
same,%Inh,[17],65%
same,%Inh,[18],54%
same,%Inh,[19],21%
same,%Inh,[20],38%
CN1CCN(CCCNc2nccc(-c3c(-c4ccc(F)cc4)nn4cc(C(N)=O)ccc34)n2)CC1 [GW622475],%Inh,[1],0%
same,%Inh,[2],7%
same,%Inh,[3],100%
same,%Inh,[4],82%
same,%Inh,[5],0%
same,%Inh,[6],44%
same,%Inh,[7],0%
same,%Inh,[8],0%
same,%Inh,[9]; [21],17%
same,%Inh,[10],20%
same,%Inh,[11],100%
same,%Inh,[12],19%
same,%Inh,[13],38%
same,%Inh,[14],8%
same,%Inh,[15],51%
same,%Inh,[16],28%
same,%Inh,[17],31%
same,%Inh,[18],0%
same,%Inh,[19],0%
same,%Inh,[20],21%
